CHRM1 PAM = human CHRM1 positive allosteric modulation; P11229; CHO-K1 hM1, Fluo-8 calcium fluorescence, ACh EC20; 0% = ACh EC20, 100% = maximal ACh; activation, % at 3 µM; hit rate 0.088% among 360,000; AID 588819; in the data active = activation above about 19%, passing the limit was not always enough
Target sequence (P11229 whole entry, looked up): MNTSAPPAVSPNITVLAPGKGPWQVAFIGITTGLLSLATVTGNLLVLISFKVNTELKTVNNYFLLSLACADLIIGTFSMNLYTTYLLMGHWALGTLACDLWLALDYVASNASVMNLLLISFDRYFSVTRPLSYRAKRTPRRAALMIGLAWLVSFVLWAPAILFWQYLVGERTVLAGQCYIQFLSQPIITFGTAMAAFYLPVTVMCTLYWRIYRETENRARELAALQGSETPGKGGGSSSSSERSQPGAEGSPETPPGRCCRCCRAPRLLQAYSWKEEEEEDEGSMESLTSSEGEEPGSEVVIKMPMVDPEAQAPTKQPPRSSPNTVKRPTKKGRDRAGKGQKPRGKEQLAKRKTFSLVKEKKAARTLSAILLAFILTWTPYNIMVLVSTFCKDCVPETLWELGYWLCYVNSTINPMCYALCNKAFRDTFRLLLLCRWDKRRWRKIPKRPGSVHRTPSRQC
M1 PAM parental = counter-screen for M1 PAMs: effect in parental CHO-K1 cells. ATP EC20, Fluo-8 calcium fluorescence; 0% at ATP EC20, 100% at ATP max. activation, % at 3 µM. hit rate 0.02% among 360,000;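 active = activation above the run cutoff, the mean activation of all test compounds plus 3 SD, cut at about 40% in these data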;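 note: peak over basal fluorescence ratio in a 140 s read after ATP addition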
M1 antag = human CHRM1 antagonism. P11229. CHO-K1 hM1, Fluo-8 calcium fluorescence, ACh EC80 antagonist. inhibition, % at 3 µM. hit rate 1.3% among 360,000;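 active = percent inhibition above its own plate's cutoff, namely the mean of that plate's compound wells plus 3 SD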;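 note: peak over basal fluorescence ratio during 140 s after agonist addition; 0% = ACh EC80 plus DMSO and 100% = DMSO alone without agonist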
CHRM1 agonist = human M1 muscarinic receptor agonism. P11229. CHO-K1 hM1, Fluo-8 calcium fluorescence, agonist mode; 0% DMSO, 100% acetylcholine EC100. activation, % at 3 µM. hit rate 0.33% among 360,000;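 active = activation above the run's mean compound activation plus 3 SD, cut at about 16% in these data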;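 note: peak over basal fluorescence ratio within a 140 s kinetic read after compound addition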
CHO-K1 Ca antag = M1 antagonist counterscreen hit in parental CHO-K1 cells; AID 602250; ATP-induced calcium, Fluo-8 fluorescence; hit rate 0.6% among 360,000; inhibition, % at 3 µM;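 active = inhibition above a per-plate cutoff, the plate's mean sample inhibition plus 3 SD, cut at about 24% in these data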;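 note: 0% = DMSO plus EC80 ATP and 100% = DMSO alone without ATP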
M1 ag parental = M1 agonist counterscreen hit in parental CHO-K1 cells; Fluo-8 calcium fluorescence; scaled to maximal ATP response, vehicle zero; activation, % at 3 µM; hit rate 0.48% among 360,000; AID 602248; in the data active = activation above about 15%;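 note: untransfected CHO-K1 host cells lacking M1 receptor as counterscreen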
* = called active by the depositor; / = no result given. This is a sample that favours compounds with a hit; in the whole collection about 2.3% have one here.

SMILES	CHRM1 PAM	M1 PAM parental	M1 antag	CHRM1 agonist	CHO-K1 Ca antag	M1 ag parental
OC(CC#CCN1CCCCCC1)(c1ccccc1)C1CCCC1 (stereo not drawn)	-30	-15	100*	-7	17	17*
CCOc1cc2c(cc1OCC)-n1cccc1C(c1ccc(F)cc1)NC2 (stereo not drawn)	1	6	3	-7	-9	5
N#Cc1c(N2CCNCC2)nc(-c2ccco2)c2c1CCCC2	8	-24	-12	-4	16	0
c1ccc2oc(-c3ccc4c(c3)CNCc3cnnn3-4)cc2c1	6	-1	-3	0	16	1
COc1ccc(OC(=O)N(C)C[C@@H]2OCc3cnnn3CCCC(=O)N([C@H](C)CO)C[C@H]2C)cc1	4	22	-3	-5	-11	0
O=C1CN=C(c2ccc(Cl)cc2)c2oc3ccccc3c2N1	9	-1	-14	18*	5	0
COC(=O)C(O)(c1ccc(NC(=S)NC(=O)c2ccc(Cl)cc2Cl)c(C)c1)C(F)(F)F (stereo not drawn)	-1	4	16	11	14	12
CCC(=NCc1ccco1)c1c(O)n(-c2ccccc2)c(=O)[nH]c1=O	6	7	-1	-2	29*	-1
CN1CCC(O)(c2cccs2)C(C(=O)c2cccs2)C1 (stereo not drawn)	6	3	-16	0	-4	1
C=CCC1(Nc2ccccc2)CC(C)N(C)CC1C (stereo not drawn)	-27	-29	97*	-8	20	0
C[N+]1([O-])[C@@H]2CC(OC(=O)[C@H](CO)c3ccccc3)C[C@H]1[C@@H]1O[C@@H]12 (stereo partly drawn)	-26	-6	100*	-9	9	0
O=C(COc1ccc(Cl)cc1)N(c1ccc(Cl)cc1)C1CN2CCC1CC2 (stereo not drawn)	-21	3	44*	-4	-7	2
O=C(c1ccccc1)C(CN1CCCC1)c1ccccc1 (stereo not drawn)	-26	26	51*	-7	2	0
COc1cccc2c1cc([N+](=O)[O-])c1c(C(=O)O)cc3c(c12)OCO3	3	11	-10	-5	1	0
c1ccc(-c2ccc3c(c2)CNCc2cnnn2-3)cc1	1	0	-2	-11	-2	1
O=c1[nH]c(O)c(Cc2ccc3c(c2)OCO3)c(=O)[nH]1	12	20	-17	-1	-9	0
COc1ccc(C(=O)C2CCCN(CC3CCCCC3)C2)cc1OC (stereo not drawn)	-33	0	78*	-11	0	0
COc1ccc(C(=O)C2CCCN(Cc3ccon3)C2)c(OC)c1 (stereo not drawn)	1	-5	-2	-8	6	0
CC(CN1CCOCC1)C(C#N)(c1ccccc1)c1ccccc1 (stereo not drawn)	-22	20	6	-7	-28	1
CN(C)C(CNC(=O)Cc1c(Cl)cccc1Cl)c1ccccc1 (stereo not drawn)	-37	8	96*	-16	6	0
CNc1cc(Cl)c2nonc2c1[N+](=O)[O-]	1	-17	25*	-1	38*	-1
Cc1ccc(-c2cc(-c3ccc(C)cc3)[n+](-c3ccc(C(=O)[O-])cc3)c(-c3ccc(C)cc3)c2)cc1	12	-3	-5	9	-14	0
CCOP(=S)(OCC)Oc1nc(Cl)c(Cl)cc1Cl	10	8	-16	-4	-17	0
CC1=CC(O)C(O)C2(C)C1CC1OC(=O)CC3C(C)C(O)C(=O)C2C13CO (stereo not drawn)	7	5	-15	-2	-8	1
CSCCC(c1nnnn1C1CCCCC1)N1CCC(n2c(=O)[nH]c3ccccc32)CC1 (stereo not drawn)	-16	-6	34*	-2	15	6
SMILES	CHRM1 PAM	M1 PAM parental	M1 antag	CHRM1 agonist	CHO-K1 Ca antag	M1 ag parental
CC(=O)N1N=C(c2cccnc2)OC1c1ccccc1Cl (stereo not drawn)	4	12	-3	-3	-1	16*
CC1CC2(C)C(CCC3C2CCC2(C)C(OP(=O)(N4CC4)N4CC4)CCC32)CC1=O (stereo not drawn)	4	8	102*	-7	-1	1
CC1OC(C[N+](C)(C)C)CC1O (stereo not drawn)	-13	10	88*	114*	4	7
Cc1ccc(S(=O)(=O)NP(=O)(Oc2ccccc2)Oc2ccccc2)cc1	10	12	-8	2	-17	0
O=C(C[N+]12CCC(CC1)C(OC(=O)c1ccccc1)C2)c1ccc([N+](=O)[O-])cc1 (stereo not drawn)	-6	21	12	4	-8	1
CN1CCN(CC#CCOc2ccc(Cl)cc2)CC1	-6	-3	5	-9	2	0
O=C(CN1CCCCC1)c1ccc(F)cc1	6	15	-10	-3	-6	1
Fc1ccc(C(OCCN2CCCC2)c2ccc(F)cc2)cc1	-23	6	79*	-9	-1	1
CCC(=O)c1c(O)n(C2CCCCCC2)c(=O)[nH]c1=O	1	-6	-1	-3	28*	0
C=C(C)[C@@]12OC3(c4ccccc4)O[C@@H]1C1[C@@H]4O[C@]4(CO)[C@@H](O)[C@]4(O)C(=O)C(C)=C[C@H]4[C@@]1(O3)[C@H](C)[C@H]2OC(=O)/C=C/C=C/c1ccccc1 (stereo partly drawn)	-32	-19	43*	-7	-1	1
COc1nc(C)nc(NC(=O)NS(=O)(=O)c2ccccc2Cl)n1	9	21	-31	-3	-7	2
C[C@]12CCC3C(CC[C@@H]4[C@H]5O[C@H]5CC[C@]34C)C1CC[C@@H]2O (stereo partly drawn)	3	18	-9	-2	-8	-1
Cc1cc(Br)c(NC(=O)CN2CC=C(c3ccccc3)CC2)c(Br)c1	-26	27	3	-15	-10	3
CSc1ccccc1C(=O)C1CCCN(Cc2ccncc2)C1 (stereo not drawn)	-23	15	55*	-7	-14	3
O=[N+]([O-])c1ccc(N2CCNCC2)cc1N1CCCCC1	4	21	-9	-16	-13	2
Fc1ccc(C(OCCN2CCN(CCCc3ccccc3)CC2)c2ccc(F)cc2)cc1	-20	11	26	-7	4	1
CN1CCCC2c3ccccc3CCC21 (stereo not drawn)	2	-4	-5	-6	-1	0
C[C@]12CCC3C(CC[C@H]4C[C@H](O)CC[C@]34C)C1CC(=O)[C@@H]2O (stereo partly drawn)	-7	-7	-5	2	-6	4
CN(CC1COc2ccccc2O1)c1nc(-c2cccnc2)nc2ccccc12 (stereo not drawn)	-13	-4	30*	0	-4	3
COc1ccc(CNCCc2c(C)[nH]c3ccc(OC(F)(F)F)cc23)c(OC)c1	-8	-7	27	0	33*	37*
